Data: the supplement of paper PMC4166925
± gives the standard deviation of the averaged measurements. Whole data set: some 33,000 sequences, median “E-score (dimensionless, -0.5 to 0.5)” near -0.046, cut for the highest 2% near 0.36. The entries come from a sample that favours the highest values as a whole.

tested on: T1, SpTbr T-box DNA-binding domain (GST fusion); assay: PBM E-score of 8-mer (E-score (dimensionless, -0.5 to 0.5)); Tbr is Tbrain of the sea star Patiria miniata (Pm) or the sea urchin Strongylocentrotus purpuratus (Sp); higher = stronger binding preference; conditions: the construct has about 5 more residues each side
T1 sequence: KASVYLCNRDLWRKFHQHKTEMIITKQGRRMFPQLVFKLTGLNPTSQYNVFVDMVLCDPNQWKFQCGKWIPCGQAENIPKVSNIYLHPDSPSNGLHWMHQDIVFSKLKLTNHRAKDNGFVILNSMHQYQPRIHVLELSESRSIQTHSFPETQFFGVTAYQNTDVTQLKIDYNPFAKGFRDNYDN
Description: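 Universal protein-binding microarray (Agilent AMADID 016060, 60-bp probes with a 35-bp variable region) incubated with 200 nM GST-fused Strongylocentrotus purpuratus Tbr T-box DNA-binding domain (residues 362-554) in PBS pH 7.5. Scored for every ungapped 8-mer (given with its reverse complement) as E-score (range -0.5 to 0.5; >0.45 counts as bound) and Z-score of median probe intensity. Two replicate arrays (datasets 1 and 2).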
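Further: protein at 200 nM in PBS on universal double-stranded arrays.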

| Sequence | PBM E-score of 8-mer |
| --- | --- |
| AGCACCGA | -0.094 ± 0.013 |
| GCACCTCC | 0.396 ± 0.013 |
| CAGGTCTA | -0.191 ± 0.055 |
| GCCACGGC | -0.0294 ± 0.015 |
| ATTCTGTG | -0.0566 ± 0.036 |
| AGCCTATC | -0.168 ± 0.1 |
| ACGGCTCA | -0.0392 ± 0.022 |
| ATTGTCAC | 0.399 ± 0.013 |
| GTGCTAAA | 0.384 ± 0.026 |
| TAGTGCAA | 0.247 ± 0.024 |
| CGGCGCCC | 0.0161 ± 0.043 |
| CGAAGCCG | 0.244 ± 0.045 |
| CGAAAACG | 0.0298 ± 0.05 |
| TAGTGAGA | 0.209 ± 0.089 |
| CCCCCCCC | -0.0653 ± 0.059 |
| GATTTTGA | -0.0555 ± 0.0057 |
| AGCACTTC | 0.3006 ± 0.0019 |
| TACACCCA | 0.105 ± 0.011 |
| CATGAGTC | -0.08024 ± 0.00076 |
| CAAGGTGG | 0.311 ± 0.015 |
| CTCACCAA | 0.133 ± 0.059 |
| CAGACTCA | -0.0949 ± 0.051 |
| CTGCGAAC | 0.365 ± 0.0088 |
| CTCGCGAG | 0.284 ± 0.03 |
| AGAGCCAG | 0.0237 ± 0.035 |

| Sequence | PBM E-score of 8-mer |
| --- | --- |
| GGTTCAAA | -0.343 ± 0.0085 |
| CGCCTTGA | 0.159 ± 0.083 |
| GCTTGCTA | -0.156 ± 0.02 |
| ATAGTGTC | 0.272 ± 0.07 |
| AAAGCGCT | 0.0608 ± 0.028 |
| CACTCACG | 0.266 ± 0.052 |
| AACCCGTT | -0.0209 ± 0.077 |
| GTGTTGGA | 0.367 ± 0.0068 |
| ACTTAAGT | -0.0767 ± 0.13 |
| ACACACGA | -0.00198 ± 0.078 |
| ATCGTCAT | -0.00478 ± 0.05 |
| CGGAGACA | -0.0395 ± 0.021 |
| CCCTTACG | -0.0777 ± 0.068 |
| CCACACGG | 0.0912 ± 0.023 |
| ATAGAGTC | -0.206 ± 0.0048 |
| GACAACAC | 0.385 ± 0.0048 |
| CAAGGTCC | -0.257 ± 0.041 |
| CCGGTGTA | 0.115 ± 0.037 |
| TCGCACCA | 0.434 ± 0.023 |
| AGTGTCGA | 0.405 ± 0.0049 |
| CGGTGCCA | 0.119 ± 0.02 |
| CTGGCCCC | -0.113 ± 0.035 |
| TGCGCTAA | 0.191 ± 0.035 |
| AGTGCTCC | -0.0941 ± 0.03 |
| AAGTGGTA | 0.083 ± 0.018 |

| Sequence | PBM E-score of 8-mer |
| --- | --- |
| GCATCCCA | -0.16 ± 0.063 |
| TGCATTAA | 0.022 ± 0.05 |
| GAATTTCA | 0.056 ± 0.018 |
| AAGCGTTG | 0.192 ± 0.056 |
| ATTCCCAA | -0.227 ± 0.012 |
| GTCCACAC | 0.385 ± 0.0075 |
| GGATGGAC | -0.203 ± 0.0084 |
| CACCCCCC | 0.184 ± 0.003 |
| CTGTTGGA | 0.0702 ± 0.044 |
| ACTCACAC | 0.469 ± 0.0082 |
| ACATATCC | -0.0962 ± 0.058 |
| AGGTGGGA | 0.433 ± 0.0055 |
| ATCACACG | 0.417 ± 0.027 |
| AATGTGAT | 0.253 ± 0.0037 |
| TCGTGACA | 0.325 ± 0.0037 |
| ATCGCGAC | 0.271 ± 0.036 |
| AGCGGGCA | -0.0395 ± 0.016 |
| CGCGTGAG | 0.313 ± 0.0063 |
| AATACTGG | -0.329 ± 0.041 |
| ACAGCCAA | 0.00932 ± 0.037 |
| ACACCACG | 0.332 ± 0.018 |
| ACGCGAGA | 0.219 ± 0.016 |
| ACAAGTGG | 0.355 ± 0.012 |
| ATCCAGAG | -0.25 ± 0.021 |
| ATGCTCTG | -0.168 ± 0.038 |

| Sequence | PBM E-score of 8-mer |
| --- | --- |
| ATTGTCGC | 0.263 ± 0.028 |
| ATAACCGA | -0.206 ± 0.066 |
| AGCGAAGA | 0.106 ± 0.019 |
| GGCCCAGA | -0.2892 ± 0.0023 |
| GGAGGTCA | 0.0169 ± 0.067 |
| CTTCGCGA | 0.285 ± 0.032 |
| AACTGTGC | -0.0399 ± 0.045 |
| ACGGCAGT | -0.173 ± 0.031 |
| AACCTGCG | 0.0936 ± 0.029 |
| AGCAACAG | -0.0121 ± 0.0042 |
| CGGTGGGA | 0.00775 ± 0.037 |
| ATTCGCAC | 0.4705 ± 0.0024 |
| TGAGCGCA | 0.00286 ± 0.049 |
| CAACCCAG | -0.2068 ± 0.00038 |
| TAGTGTGA | 0.453 ± 0.011 |
| AACAGGTC | 0.107 ± 0.0057 |
| CTTTCGCC | -0.043 ± 0.078 |
| GACACTCC | 0.316 ± 0.0096 |
| AAAAGGTT | -0.0952 ± 0.076 |
| AGTAATCG | 0.087 ± 0.023 |
| AAGTGCGC | 0.194 ± 0.018 |
| GATCACAA | 0.251 ± 0.0097 |
| TCATCTCA | 0.0482 ± 0.019 |
| CGAGGGGA | -0.0885 ± 0.018 |
| GCATGCTA | 0.00793 ± 0.094 |

| Sequence | PBM E-score of 8-mer |
| --- | --- |
| TGTGCAAA | 0.225 ± 0.033 |
| CATAACAC | 0.405 ± 0.028 |
| CAGGTCAA | -0.18 ± 0.073 |
| ATAGGGAG | -0.00632 ± 0.036 |
| CACTCTCC | 0.0753 ± 0.021 |
| GAAATGGA | -0.101 ± 0.0095 |
| AATCTCAC | 0.366 ± 0.016 |
| ACCTGTGC | 0.151 ± 0.018 |
| AACTAATG | -0.0496 ± 0.012 |
| CACTTAGG | 0.117 ± 0.04 |
| AGATGTTG | 0.0448 ± 0.039 |
| ATGTGACA | 0.409 ± 0.0051 |
| GCTGTCAA | 0.318 ± 0.049 |
| TCACCTGA | 0.3337 ± 0.0032 |
| ACAGATGT | 0.152 ± 0.018 |
| GTAGATAA | -0.151 ± 0.039 |
| CATAACAA | 0.00154 ± 0.064 |
| ATTAGCAG | 0.0716 ± 0.046 |
| CCGGTGAG | 0.089 ± 0.024 |
| AGTTGTTG | 0.245 ± 0.024 |
| GAGTGTAC | -0.0659 ± 0.019 |
| AACGCCTA | 0.298 ± 0.038 |
| CGTGTTAC | 0.308 ± 0.0063 |
| AATGGCTA | -0.134 ± 0.02 |
| CTAACTAG | 0.0135 ± 0.086 |

| Sequence | PBM E-score of 8-mer |
| --- | --- |
| ATGACACG | 0.315 ± 0.035 |
| ATCACAAA | 0.106 ± 0.014 |
| AATGCGAT | 0.0396 ± 0.031 |
| ATGTCACA | 0.3087 ± 0.00058 |
| GCTGTCAC | 0.326 ± 0.025 |
| GAAGTGTA | 0.304 ± 0.0081 |
| TACGCCTA | 0.0945 ± 0.018 |
| AACAAGGT | 0.271 ± 0.009 |
| CAGTGCGC | 0.00847 ± 0.051 |
| ACACTCCG | 0.367 ± 0.023 |
| ATCGTGAG | 0.208 ± 0.0056 |
| AATGACAC | 0.3799 ± 0.0026 |
| AAAGGTGT | 0.469 ± 0.0063 |
| CGCGCGGC | 0.208 ± 0.04 |
| CTTCACAC | 0.4852 ± 0.00088 |
| GTGTGTGA | 0.4221 ± 0.003 |
| GCGCTAAC | 0.388 ± 0.007 |
| ACGCATGG | -0.144 ± 0.018 |
| CGATCACG | 0.221 ± 0.037 |
| CGTTCGCA | 0.411 ± 0.0075 |
| AAGTGTAC | 0.00907 ± 0.056 |
| GTGTGAGA | 0.4699 ± 0.0024 |
| AAGCGTGG | 0.179 ± 0.047 |
| ACTTGTGA | 0.412 ± 0.011 |
| CTGTGTCA | 0.247 ± 0.015 |

| Sequence | PBM E-score of 8-mer |
| --- | --- |
| GTCGTCAC | 0.337 ± 0.025 |
| CCGCCACA | 0.157 ± 0.021 |
| AATCTCAG | -0.0558 ± 0.035 |
| AGTTCGCG | 0.296 ± 0.038 |
| GCTCACAC | 0.448 ± 0.0095 |
| CATCGCAA | -0.03 ± 0.019 |
| ACACCACA | 0.364 ± 0.017 |
| ACACCTCT | 0.479 ± 0.0083 |
| TGTGGTAA | 0.133 ± 0.02 |
| CACAGGGG | 0.0864 ± 0.031 |
| GCACCTGC | 0.388 ± 0.024 |
| TAAGCGAA | -0.0797 ± 0.053 |
| CGCGCGAG | 0.304 ± 0.036 |
| ACAACCCT | 0.0805 ± 0.0049 |
| CGGTGATA | 0.111 ± 0.0075 |
| CGCGTGAA | 0.4208 ± 0.0018 |
| ACACCTGG | 0.44 ± 0.029 |
| GCCTAAGA | -0.128 ± 0.039 |
| CGTGCGAG | 0.373 ± 0.018 |
| CGGCCAAA | -0.0415 ± 0.0054 |
| CAGTGTCG | 0.266 ± 0.0072 |
| TCAACCCA | -0.174 ± 0.026 |
| TCAAGGAA | -0.0393 ± 0.033 |
| CCCACCTA | 0.282 ± 0.013 |
| ACACTCAG | 0.232 ± 0.042 |
